Assay outcomes deposited in PubChem by National Center for Advancing Translational Sciences (NCATS).
This is a sample that favours compounds with a hit; in the whole collection about 2.8% have one here.
TSG101-PTAP inh: TSG101-PTAP interaction inhibition, HIV-1 budding | Q99816 | 44,000 tested, under 10 active | Fluorescence polarization, FITC-PTAP peptide/Tsg101, 20 min | Potency, µM (series often up to 115 µM), actives largely listed as inhibitors; further: potency means the concentration at half of the fitted maximal effect; 0% is about no effect
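The Tsg101 binding domain, at 10 uM final, is mixed with compound and a FITC peptide bearing the PTAP motif (50 nM final). After 20 min at r.t., polarization is measured; actives defined by CRC class, efficacy cut-off 60% inhibition.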
PMP22 txn: modulators of PMP22 gene transcription in S16 Schwann cells; S16 Pmp22-F2sN Schwann cells, FLuc/NLuc coincidence luminescence, 24 h; Potency, µM (titrated, usually from 57.5 µM), for the others: top-dose activity change, negative = inhibition, usual class: inhibitors; 43,000 compounds, 2% hits; active means clear falling dose curves in both reporters; inconclusive means both reporters move, but less clearly or upward; inactive means either reporter flat; the % is the NLuc reporter signal; further: potency means the concentration at half of the fitted maximal effect; on the % scale 0 is the no-effect control and ±100 the full control effect
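Reporter cells (S16 Pmp22-F2sN, 500–1,000 per well) exposed to compounds for 24 h, 37C, 5% CO2; lysis with FLuc read after 10 min, then Stop&Glo and NLuc read after 10 min.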
mTORC1 inh: reduces mTORC1 signaling in Tsc2 and p53 null MEF cells | Tsc2-/- p53-/- MEF, phospho-rpS6 immunofluorescence/PI, 24 h | Potency, µM (highest dose often 38.3 µM), for the others: top-dose activity change, negative = inhibition, actives largely listed as inhibitors | 44,000 compounds, 0.78% hits;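 further: potency means the concentration at half of the fitted maximal effect; plate controls were DMSO for no effect and rapamycin for full effect; nearly all actives have a fitted effect of over 50% in size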
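Tsc2-/-, p53-/- mouse embryonic fibroblasts (empty-vector line) exposed to compound 24 hrs at 37 C, fixed, immunostained for phospho-rpS6 and counterstained with propidium iodide. Acumen laser scanning gives % positive cells from Alexa 488/PI ratio, thresholded using 7.5 nM rapamycin; PI count gives viability.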
GALK inh: inhibitors of human galactokinase (GALK); AID 1347072; recombinant GALK, Kinase-Glo ATP luminescence, 1 h; Potency, µM (titrated, usually from 57.5 µM), for the others: at the highest dose activity, negative = inhibition, usual class: inhibitors; 44,000 tested, under 10 active;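 further: plate controls were full GALK reaction for no effect and reaction lacking GALK for full effect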
Target sequence (P51570 whole entry, looked up): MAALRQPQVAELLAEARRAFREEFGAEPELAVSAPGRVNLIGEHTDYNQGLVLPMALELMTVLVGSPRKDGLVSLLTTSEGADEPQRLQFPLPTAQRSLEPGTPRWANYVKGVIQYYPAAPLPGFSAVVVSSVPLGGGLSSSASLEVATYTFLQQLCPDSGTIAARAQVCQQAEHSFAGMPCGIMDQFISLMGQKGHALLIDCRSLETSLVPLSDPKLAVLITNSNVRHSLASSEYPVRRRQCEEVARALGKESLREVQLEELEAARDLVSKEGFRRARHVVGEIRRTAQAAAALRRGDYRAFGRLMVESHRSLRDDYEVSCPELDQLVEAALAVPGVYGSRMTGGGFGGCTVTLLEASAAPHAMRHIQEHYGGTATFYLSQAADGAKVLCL
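Compounds were pinned into ATP buffer, then GALK-galactose mix was added (final 5 nM enzyme, 35 uM ATP, 100 uM galactose, pH 8.0). After 1 h at room temperature, Kinase-Glo Plus was added and luminescence read.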
S16 viability: cytotoxicity in S16 Pmp22-F2sN Schwann cells | S16 Pmp22-F2sN Schwann cells viability, CellTiter-Glo, 24 h | Potency, µM (doses to about 57.5 µM), inactives show at the top dose activity change, negative = cytotoxicity, usual class: cytotoxic | AID 1508642 | 43,000 compounds, 0.48% hits; further: potency means the concentration at half of the fitted maximal effect; on the % scale 0 is the no-effect control and ±100 the full control effect; nearly all actives have a fitted effect of over 65% in size
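Viability was measured by CellTiter-Glo luminescence (15 min, room temperature). This followed 24 h at 37 °C of compound exposure (23 nL pin transfer) in S16 Pmp22-F2sN Schwann cells, 500-1,000 per well.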
NLuc saturating: counter-screen for PMP22 expression modulators: NanoLuc inhibition, saturating substrate; shares compounds with PMP22 txn; Secreted NLuc enzyme (filtered S16 cell medium), Nano-Glo luminescence; Potency, µM (titrated, usually from 57.5 µM), for the others: at the highest dose activity change, negative = inhibition, usual class: inhibitors; 690 compounds, 4% hits; further: potency means the concentration at half of the fitted maximal effect; on the % scale 0 is the no-effect control and ±100 the full control effect
NLuc Km counter: counter-screen for PMP22 expression modulators: NanoLuc inhibition at Km; shares compounds with PMP22 txn; secreted NLuc enzyme, coelenterazine luminescence, Km conditions; Potency, µM (titrated, usually from 57.5 µM), inactives show top-dose activity change, negative = inhibition, hits mostly inhibitors; AID 1508639; 690 compounds, 5% hits; further: potency means the concentration at half of the fitted maximal effect; on the % scale 0 is the no-effect control and ±100 the full control effect
FLuc counter: counter-screen for PMP22 expression modulators: firefly luciferase inhibition; shares compounds with PMP22 txn; purified P. pyralis FLuc, luminescence, 10 min; Potency, µM (titrated, usually from 57.5 µM), without a hit: at the highest dose activity, negative = inhibition, hits mostly inhibitors; 690 tested, under 10 active; further: % of control where 0% means no effect
S16 viab conf: S16 Schwann cell cytotoxicity, confirmatory; shares compounds with PMP22 txn; S16 Schwann cells viability, CellTiter-Glo ATP luminescence, 24 h; Potency, µM (doses to about 57.5 µM), for the others: at the top dose activity change, negative = viability loss, hits mostly cytotoxic; 690 compounds, 7% hits; further: potency means the concentration at half of the fitted maximal effect; on the % scale 0 is the no-effect control and ±100 the full control effect
PMP22 txn cnf: PMP22 transcription modulation, confirmatory; shares compounds with PMP22 txn; S16 Schwann cells Pmp22-F2sN, dual luciferase, 24 h; Potency, µM (highest dose often 57.5 µM), without a hit: at the top dose activity change, negative = inhibition, most hits filed as inhibitors; 690 compounds, 22% hits; AID 1508646; active means clear falling dose curves in both reporters; inconclusive means both reporters move, but less clearly or upward; inactive means either reporter flat; the % is the FLuc reporter signal; further: potency means the concentration at half of the fitted maximal effect
PMP22 prot conf: confirmation of modulators of rat PMP22 protein expression. shares compounds with PMP22 txn. S16 Schwann cells Pmp22-HiBiT, luminescence, 48 h. Potency, µM (doses to about 27.9 µM), for the others: top-dose activity change, negative = inhibition, most hits filed as inhibitors. 95 tested, under 10 active. AID 1508647
Target sequence (P25094 whole entry, looked up): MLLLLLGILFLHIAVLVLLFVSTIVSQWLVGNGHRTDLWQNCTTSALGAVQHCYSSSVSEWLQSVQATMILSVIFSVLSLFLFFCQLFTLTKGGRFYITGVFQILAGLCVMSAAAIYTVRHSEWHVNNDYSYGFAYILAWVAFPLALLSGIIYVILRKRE
Numbers without * were called inactive. Unless noted, the call rests on the fitted dose curve; in most records, active means well fitted curve in the direction sought with a large enough effect; inconclusive means small, poorly fitted or top-dose-only effect, or another doubt; inactive means no such curve, though single readings can be large; an effect the other way counts as inactive or inconclusive.

COc1cc(C)c(Cl)cc1S(=O)(=O)NCCc1c(C)[nH]c2ccccc12 was read as TSG101-PTAP inh inactive, PMP22 txn -15.4%, mTORC1 inh inconclusive, GALK inh -3.0% and S16 viability -8.2%.
`COCCNC(=O)c1ccc(-n2c(-c3ccccc3)cc3c2CCC(C)C3)cc1` (configuration not stated) gave TSG101-PTAP inh inactive, PMP22 txn 10µM*, mTORC1 inh 3.7%, GALK inh -3.0%, S16 viability inconclusive, NLuc saturating -16.0%, NLuc Km counter inconclusive, FLuc counter -4.1%, S16 viab conf -5.3% and PMP22 txn cnf -38.6%.
For CCOc1cc(CNC(=O)c2ccc(NC(=O)c3nsc4ccccc34)cc2)ccc1OC the results were TSG101-PTAP inh inactive, PMP22 txn 7.3%, mTORC1 inh inconclusive, GALK inh -0.3% and S16 viability -16.4%.
For Cc1ccc(-n2c(SCc3nc(-c4ccc(Cl)cc4)no3)nnc2-c2ccncc2)cc1 the results were TSG101-PTAP inh inactive, PMP22 txn 12.6µM*, mTORC1 inh -19.9%, GALK inh 1.1%, S16 viability inconclusive, NLuc saturating -18.4%, NLuc Km counter inconclusive, FLuc counter -2.5%, S16 viab conf -7.0% and PMP22 txn cnf inconclusive.
Screening Cc1ccc(-c2[nH]c3ccccc3c2SCCNC(=O)c2ccc(S(=O)(=O)N(C)C)cc2)cc1 returned TSG101-PTAP inh inactive, PMP22 txn inconclusive, mTORC1 inh -12.2%, GALK inh -1.5% and S16 viability inconclusive.
`O=C(Nc1ccccc1)c1ccc(Br)c(S(=O)(=O)N2CCCCC2)c1` gave TSG101-PTAP inh inactive, PMP22 txn inconclusive, mTORC1 inh -5.3%, GALK inh -1.1% and S16 viability inconclusive.
Screening CCOC(=O)c1ccc(-c2ccc(/C=C(\C#N)C(=O)Nc3cccc(C)c3)o2)cc1 returned TSG101-PTAP inh inactive, PMP22 txn inconclusive, mTORC1 inh -7.4%, GALK inh -0.2%, S16 viability 3.3%, NLuc saturating inconclusive, NLuc Km counter -8.5%, FLuc counter -0.2%, S16 viab conf -18.3% and PMP22 txn cnf 17.2µM*.
`CCCOc1ccc(C(=O)Nc2ccc(NC(=O)c3cccc(Cl)c3)cc2)cc1` gave TSG101-PTAP inh inactive, PMP22 txn 2.0%, mTORC1 inh 4.1%, GALK inh -16.8% and S16 viability 4.4%.
`Cc1ccc(-n2c(C)cc(/C=C(\C#N)C(=O)Nc3ccc(C)c(C)c3)c2C)cc1` gave TSG101-PTAP inh inactive, PMP22 txn -10.3%, mTORC1 inh 1.2%, GALK inh -0.4% and S16 viability -1.2%.
COc1ccccc1Nc1c2c(nc3ccc(NC(=O)c4ccccc4F)cc13)CCCC2 was read as TSG101-PTAP inh inactive, PMP22 txn inconclusive, mTORC1 inh inconclusive, GALK inh 5.5% and S16 viability inconclusive.
Screening O=C(CCS(=O)(=O)c1ccc(Br)s1)Nc1cc(C(F)(F)F)cc(C(F)(F)F)c1 returned TSG101-PTAP inh inactive, PMP22 txn 20µM*, mTORC1 inh -28.6%, GALK inh -1.3%, S16 viability inconclusive, NLuc saturating 0.2%, NLuc Km counter -14.4%, FLuc counter -4.0%, S16 viab conf inconclusive and PMP22 txn cnf inconclusive.
`CC(=O)c1ccc(Nc2nc3c(S(=O)(=O)c4ccccc4)nnn3c3ccc(Cl)cc23)cc1` gave TSG101-PTAP inh inactive, PMP22 txn inconclusive, mTORC1 inh -11.7%, GALK inh -2.5% and S16 viability inconclusive.
For COc1ccc(NC(=O)CCn2c(=O)c3cccn3c3cccnc32)cc1Cl the results were TSG101-PTAP inh inactive, PMP22 txn -16.8%, mTORC1 inh -0.9%, GALK inh -8.7% and S16 viability 17.8%.
`CCN(CCCNC(=O)c1cc(Nc2ccc(OC)cc2OC)nc2ccccc12)c1cccc(C)c1` gave TSG101-PTAP inh inactive, PMP22 txn 15µM*, mTORC1 inh 2.3%, GALK inh 0.5%, S16 viability -7.1%, NLuc saturating -12.9%, NLuc Km counter -0.5%, FLuc counter -21.5%, S16 viab conf -4.2% and PMP22 txn cnf -17.8%.
Screening COc1ccc(-c2c(C)nn3c(C(F)(F)F)cc(-c4ccccc4)nc23)cc1OC returned TSG101-PTAP inh inactive, PMP22 txn -21.0%, mTORC1 inh 3.6%, GALK inh 0.0% and S16 viability 11.3%.
For Cc1ccc(CSc2nnc3[nH]c(=O)cc(C)n23)cc1 the results were TSG101-PTAP inh inactive, PMP22 txn -0.3%, mTORC1 inh -5.3%, GALK inh -8.3% and S16 viability -1.1%.
